Of roughly 7,900 targets only a part is listed; those with a hit were picked by preference. About 0.6% of all pairs of compound and target were hits. Values without a mark were called inactive.

Chain of UniProt P07951 (P07951 whole entry, looked up): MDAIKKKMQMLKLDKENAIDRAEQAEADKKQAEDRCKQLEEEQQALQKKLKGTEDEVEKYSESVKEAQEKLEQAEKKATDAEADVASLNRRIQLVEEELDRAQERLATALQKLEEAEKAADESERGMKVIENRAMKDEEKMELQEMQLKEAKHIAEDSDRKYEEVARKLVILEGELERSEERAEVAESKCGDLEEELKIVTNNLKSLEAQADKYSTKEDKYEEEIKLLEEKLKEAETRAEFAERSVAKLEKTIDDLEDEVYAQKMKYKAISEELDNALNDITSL
Chain of UniProt O43617 (O43617 whole entry, looked up): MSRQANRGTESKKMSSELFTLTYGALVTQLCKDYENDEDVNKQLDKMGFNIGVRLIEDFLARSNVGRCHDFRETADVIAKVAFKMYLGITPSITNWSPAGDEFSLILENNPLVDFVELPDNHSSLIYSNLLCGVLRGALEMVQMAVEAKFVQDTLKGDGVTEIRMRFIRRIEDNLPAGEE
Chain of UniProt Q96K49 (Q96K49 whole entry, looked up): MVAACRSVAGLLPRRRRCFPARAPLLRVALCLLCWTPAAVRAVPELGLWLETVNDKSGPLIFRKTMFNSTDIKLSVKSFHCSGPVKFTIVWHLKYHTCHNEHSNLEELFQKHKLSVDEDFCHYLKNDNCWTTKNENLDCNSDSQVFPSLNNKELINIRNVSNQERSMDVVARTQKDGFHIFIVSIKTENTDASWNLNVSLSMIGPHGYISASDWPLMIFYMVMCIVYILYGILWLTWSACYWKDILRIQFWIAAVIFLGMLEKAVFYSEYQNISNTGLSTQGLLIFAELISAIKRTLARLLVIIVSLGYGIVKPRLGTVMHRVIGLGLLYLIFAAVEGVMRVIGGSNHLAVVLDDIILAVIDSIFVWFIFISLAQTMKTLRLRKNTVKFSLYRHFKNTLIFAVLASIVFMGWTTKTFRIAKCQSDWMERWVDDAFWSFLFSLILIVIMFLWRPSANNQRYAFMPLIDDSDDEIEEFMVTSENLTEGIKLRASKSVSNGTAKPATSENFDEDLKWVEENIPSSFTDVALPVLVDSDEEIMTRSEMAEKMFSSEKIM
Chain of UniProt P54578 (P54578 whole entry, looked up): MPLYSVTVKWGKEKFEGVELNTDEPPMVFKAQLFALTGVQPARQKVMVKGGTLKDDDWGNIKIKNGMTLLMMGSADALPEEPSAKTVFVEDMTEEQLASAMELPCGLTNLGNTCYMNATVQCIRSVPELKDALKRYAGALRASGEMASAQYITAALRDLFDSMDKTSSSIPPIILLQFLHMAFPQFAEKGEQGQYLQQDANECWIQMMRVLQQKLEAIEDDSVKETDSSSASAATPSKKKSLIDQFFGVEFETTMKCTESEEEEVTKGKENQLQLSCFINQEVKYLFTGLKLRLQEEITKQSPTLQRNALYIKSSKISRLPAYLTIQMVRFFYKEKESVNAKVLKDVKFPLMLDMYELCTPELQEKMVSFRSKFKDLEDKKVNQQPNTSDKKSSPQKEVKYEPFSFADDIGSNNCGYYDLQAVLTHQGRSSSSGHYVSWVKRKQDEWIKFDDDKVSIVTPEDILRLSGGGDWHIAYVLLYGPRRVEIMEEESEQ
Chain of UniProt Q12888 (Q12888 whole entry, looked up): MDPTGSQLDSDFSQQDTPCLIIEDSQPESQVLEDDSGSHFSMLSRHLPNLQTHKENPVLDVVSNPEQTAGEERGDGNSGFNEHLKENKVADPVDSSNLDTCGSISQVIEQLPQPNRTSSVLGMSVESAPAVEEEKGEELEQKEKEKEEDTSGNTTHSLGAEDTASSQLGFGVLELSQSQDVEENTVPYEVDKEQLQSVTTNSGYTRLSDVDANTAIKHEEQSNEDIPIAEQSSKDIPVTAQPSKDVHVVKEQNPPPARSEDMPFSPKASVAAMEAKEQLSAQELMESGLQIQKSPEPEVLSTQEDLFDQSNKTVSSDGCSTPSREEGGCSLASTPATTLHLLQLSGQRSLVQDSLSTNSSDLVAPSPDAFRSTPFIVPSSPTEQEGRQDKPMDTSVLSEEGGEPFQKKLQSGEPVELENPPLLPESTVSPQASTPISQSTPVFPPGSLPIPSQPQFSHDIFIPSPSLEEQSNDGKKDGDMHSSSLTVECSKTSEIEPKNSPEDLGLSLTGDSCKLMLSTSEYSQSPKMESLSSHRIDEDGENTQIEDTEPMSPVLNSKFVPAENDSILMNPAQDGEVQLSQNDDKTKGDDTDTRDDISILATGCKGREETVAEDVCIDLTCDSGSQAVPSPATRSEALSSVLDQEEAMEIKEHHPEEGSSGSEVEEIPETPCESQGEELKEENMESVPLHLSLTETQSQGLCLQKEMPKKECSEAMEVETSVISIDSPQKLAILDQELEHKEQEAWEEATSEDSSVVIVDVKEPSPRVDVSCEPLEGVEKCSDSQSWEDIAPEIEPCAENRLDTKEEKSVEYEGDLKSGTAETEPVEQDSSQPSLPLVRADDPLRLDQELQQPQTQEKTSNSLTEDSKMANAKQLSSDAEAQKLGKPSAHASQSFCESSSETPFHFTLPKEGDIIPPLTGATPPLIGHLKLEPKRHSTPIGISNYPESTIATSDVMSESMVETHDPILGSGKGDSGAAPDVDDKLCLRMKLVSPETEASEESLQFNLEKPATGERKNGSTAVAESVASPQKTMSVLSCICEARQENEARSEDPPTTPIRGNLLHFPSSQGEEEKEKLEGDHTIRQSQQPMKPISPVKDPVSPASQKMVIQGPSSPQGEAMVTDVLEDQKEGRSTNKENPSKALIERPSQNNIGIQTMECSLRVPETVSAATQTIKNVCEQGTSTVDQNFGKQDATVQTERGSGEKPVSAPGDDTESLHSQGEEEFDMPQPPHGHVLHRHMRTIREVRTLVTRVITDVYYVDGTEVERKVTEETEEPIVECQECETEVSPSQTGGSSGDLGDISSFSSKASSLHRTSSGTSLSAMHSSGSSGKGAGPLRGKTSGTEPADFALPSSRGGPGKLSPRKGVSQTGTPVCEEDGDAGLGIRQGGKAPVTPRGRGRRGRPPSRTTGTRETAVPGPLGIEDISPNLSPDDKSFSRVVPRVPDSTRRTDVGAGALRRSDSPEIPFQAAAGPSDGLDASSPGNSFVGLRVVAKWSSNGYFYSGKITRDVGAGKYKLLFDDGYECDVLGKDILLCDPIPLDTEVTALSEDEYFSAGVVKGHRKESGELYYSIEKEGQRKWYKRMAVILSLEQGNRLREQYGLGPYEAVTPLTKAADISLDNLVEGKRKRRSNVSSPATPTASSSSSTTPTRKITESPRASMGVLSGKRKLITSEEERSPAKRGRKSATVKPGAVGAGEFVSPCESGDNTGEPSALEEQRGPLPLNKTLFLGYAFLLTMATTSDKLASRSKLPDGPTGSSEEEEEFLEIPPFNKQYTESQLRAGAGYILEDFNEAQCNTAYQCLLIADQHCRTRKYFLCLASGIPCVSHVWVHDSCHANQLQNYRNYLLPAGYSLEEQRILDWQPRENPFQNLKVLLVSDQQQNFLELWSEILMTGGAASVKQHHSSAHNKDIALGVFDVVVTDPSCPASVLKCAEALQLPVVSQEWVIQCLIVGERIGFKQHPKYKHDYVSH
Chain of UniProt Q96AJ9 (Q96AJ9 whole entry, looked up): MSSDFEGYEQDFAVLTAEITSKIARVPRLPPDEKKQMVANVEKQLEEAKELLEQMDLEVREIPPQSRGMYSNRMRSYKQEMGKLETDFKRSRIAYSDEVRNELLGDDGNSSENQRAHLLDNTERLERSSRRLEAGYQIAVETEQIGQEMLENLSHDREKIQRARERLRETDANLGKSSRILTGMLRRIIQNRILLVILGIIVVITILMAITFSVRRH
Chain of UniProt O95155 (O95155 whole entry, looked up): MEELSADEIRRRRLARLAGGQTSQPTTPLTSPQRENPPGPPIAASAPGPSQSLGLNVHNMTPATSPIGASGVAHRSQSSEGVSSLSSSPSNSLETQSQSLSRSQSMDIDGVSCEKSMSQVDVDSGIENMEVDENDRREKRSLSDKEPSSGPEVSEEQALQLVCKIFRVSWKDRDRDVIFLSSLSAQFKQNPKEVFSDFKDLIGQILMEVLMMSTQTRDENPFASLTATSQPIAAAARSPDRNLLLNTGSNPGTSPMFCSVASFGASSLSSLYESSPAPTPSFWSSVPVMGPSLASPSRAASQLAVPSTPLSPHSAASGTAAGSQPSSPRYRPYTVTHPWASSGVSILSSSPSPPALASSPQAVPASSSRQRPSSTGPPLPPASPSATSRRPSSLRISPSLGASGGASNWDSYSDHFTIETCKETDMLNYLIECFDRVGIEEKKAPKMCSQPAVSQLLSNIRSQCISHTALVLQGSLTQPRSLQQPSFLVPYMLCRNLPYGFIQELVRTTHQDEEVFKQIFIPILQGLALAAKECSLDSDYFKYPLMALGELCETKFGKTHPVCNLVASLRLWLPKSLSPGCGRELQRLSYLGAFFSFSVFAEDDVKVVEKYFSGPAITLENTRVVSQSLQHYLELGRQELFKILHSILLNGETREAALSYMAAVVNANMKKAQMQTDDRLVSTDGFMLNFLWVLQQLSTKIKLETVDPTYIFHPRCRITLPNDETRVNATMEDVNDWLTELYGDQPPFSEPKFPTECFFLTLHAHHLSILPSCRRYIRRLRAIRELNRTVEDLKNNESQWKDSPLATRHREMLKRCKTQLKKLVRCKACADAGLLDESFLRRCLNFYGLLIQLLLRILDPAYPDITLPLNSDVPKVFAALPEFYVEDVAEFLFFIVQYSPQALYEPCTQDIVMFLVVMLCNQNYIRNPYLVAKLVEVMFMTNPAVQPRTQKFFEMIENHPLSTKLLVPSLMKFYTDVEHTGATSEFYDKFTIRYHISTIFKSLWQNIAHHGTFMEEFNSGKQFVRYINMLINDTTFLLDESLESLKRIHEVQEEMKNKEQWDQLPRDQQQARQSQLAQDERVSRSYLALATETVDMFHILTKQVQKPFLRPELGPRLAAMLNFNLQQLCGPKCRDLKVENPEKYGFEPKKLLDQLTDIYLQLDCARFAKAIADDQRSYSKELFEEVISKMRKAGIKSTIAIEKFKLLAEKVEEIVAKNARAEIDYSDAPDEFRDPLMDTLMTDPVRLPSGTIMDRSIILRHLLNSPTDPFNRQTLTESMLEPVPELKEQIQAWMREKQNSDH

Compound in the assay: COc1cccc2cc(-c3nc([C@H]4CC[C@H](C(=O)O)CC4)n4ncnc(N)c34)[nH]c12
The experiment in a line: log2 fold change, soluble protein after heating vs DMSO (PISA); higher = thermal stabilisation; K562 cells, 10 uM, 30 min; active = over 0.2 and 3.5 SD of the protein, either way, in both replicates (recomputed). Summed up: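 K562 cells at 2×10^6 cells/mL were exposed to 10 μM compound for 30 min, then aliquots were heated for 3 min across 48°C-58°C, pooled, and extracted in PBS containing 0.5% NP-40 at 4°C. The supernatant after 21,000xg for 90 min was taken as soluble protein and measured by TMTpro 16plex LC-MS/MS with channel sums equalised. Thermal stability is reported relative to control samples, with values from duplicates. Fold changes are given on a log2 scale.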
Regarding VPS18 (UniProt Q9P253), the log2 fold change is -0.041.
The same measure for TRAPPC11 (UniProt Q7Z392): -0.019; for VDAC1 (UniProt P21796): 0.052; for TNPO1 (UniProt Q92973): -0.012.
The same measure for UGDH (UniProt O60701): 0.059; for UCHL5 (UniProt Q9Y5K5): -0.031.
The same measure for TP53BP1 isoform 2 (UniProt Q12888): -0.041; for VRK1 (UniProt Q99986): -0.003; for WEE1 (UniProt P30291): -0.615.
Turning to VTI1A (UniProt Q96AJ9), the log2 fold change is 0.
As to WASHC2A (UniProt Q641Q2), the log2 fold change is -0.005.
For TMEM9 (UniProt Q9P0T7) the value was 0.052.
As to VPS33A (UniProt Q96AX1), the log2 fold change was -0.039.
Consider TMEM70 (UniProt Q9BUB7), for which the log2 fold change is 0.106.
For XRCC5 (UniProt P13010), the log2 fold change was -0.087.
For TRAPPC3 (UniProt O43617) the value was 0.067; for TNPO3 (UniProt Q9Y5L0), -0.004; for TPM2 (UniProt P07951), -0.14.
The same measure for UBE4B isoform 4 (UniProt O95155): 0.021.
Take USP14 (UniProt P54578): the log2 fold change is -0.043.
On to VPS50 (UniProt Q96JG6), for which the log2 fold change was -0.027.
The same measure for TMEM87B (UniProt Q96K49): 0.036.
Take TMEM263 (UniProt Q8WUH6): the log2 fold change was 0.065.
